Results on 15 compounds are retold here after PubChem BioAssay (NCI).

Molecules are shown by their SMILES. The panel holds about 83,000 compounds, 20% with a hit somewhere; the sample as a whole holds those more often.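 How to read the values: 0–100, growth inhibition (40 = 60% inhibited); 0, no net growth; -100 to 0, cell death (-40 = 40% of starting cells died; -100 = all dead).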 Unmarked numbers belong to inactive results. Active and inactive are the calls of the source. The calls were made as follows: active = growth percent below 10; inactive = the rest.

Among the test systems are T-47D breast; BT-549 breast; MDA-MB-435 melanoma; SW-620 colon; MCF7 breast; HCT-116 colon; HCC-2998 colon; KM12 colon.
Common to all, as to test: NCI-60 one-dose screen, 48 h (100 = growth as untreated, 0 = no growth, -100 = all killed)
Common to all, as to conditions: 10 µM unless noted

For the compound `O=S(=O)(Oc1ccc(-c2cn3ccoc3n2)cc1)C1CCCCC1`, the growth with T-47D breast was 95.7%; in the assay on BT-549 breast, 125%; in the assay with MDA-MB-435 melanoma, 98.6%; with SW-620 colon, 103%; with MCF7 breast, 87%; with HCT-116 colon, 89.3%. Besides, the growth with HCC-2998 colon is 113%; in the assay on KM12 colon, 103%.
For the compound `Cc1ccc(NC(=O)/C=C/c2ccc(OCCCOc3ccc4c(C)cc(=O)oc4c3)cc2)cc1`, the growth in the assay on T-47D breast is 70.3%; in the assay on BT-549 breast, 98.7%; with MDA-MB-435 melanoma, 77.1%; in the assay on SW-620 colon it was 83.5%; in the assay on MCF7 breast it was 73.4%; in the assay on HCT-116 colon, 78.9%. For the same compound, the growth in the assay on HCC-2998 colon is 80.5%; with KM12 colon, 84.8%.
As to `O=S(=O)(NCCCNc1nccc(-c2[nH]c(-c3ccccc3)nc2-c2ccc(F)c(O)c2)n1)c1ccccc1`, the growth was 90.1% with T-47D breast; 112% in the assay with BT-549 breast; 51% with MDA-MB-435 melanoma; 133% with SW-620 colon; 94.9% with MCF7 breast; 77.9% with HCT-116 colon. Moreover, the figures for the growth in the assay on HCC-2998 colon and in the assay on KM12 colon were 126% and 98.8%, respectively.
On to `CC[C@]12C=CCN3CC[C@@]4(c5ccc(OC)cc5N(C)[C@H]4[C@@](O)(C(=O)OC)[C@@H]1OC(=O)CCN1CCc4ccccc4C1)[C@@H]32`, for which the growth in the assay with T-47D breast was 84%; with BT-549 breast, 93.2%; in the assay with MDA-MB-435 melanoma, 95.6%; with SW-620 colon, 95.6%; in the assay on MCF7 breast, 82.5%; in the assay with HCT-116 colon it was 90.9%. In addition, the growth was 69.5% in the assay on HCC-2998 colon and 103% in the assay with KM12 colon.
For the compound `CCN(CC)CCOc1ccc(C(=C(c2ccccc2)C2CCCC2)c2ccc(OCCN(CC)CC)cc2)cc1`, the growth was 18.8% in the assay on T-47D breast; -18.6% (active) in the assay with BT-549 breast; -10% (active) in the assay with MDA-MB-435 melanoma; 33.5% in the assay with SW-620 colon; -57.3% (active) with MCF7 breast; 13.3% in the assay with HCT-116 colon. For the same compound, the growth with HCC-2998 colon is -62.3% (active); in the assay on KM12 colon, -7.22% (active).
Consider `COc1ccc2c(c1)c(-c1nn3cc(-c4ccncc4)nc3s1)cn2C`, for which the growth in the assay on T-47D breast is 42.4%; in the assay with BT-549 breast it was 71.5%; in the assay on MDA-MB-435 melanoma, 96.3%; with SW-620 colon, 69.5%; in the assay on MCF7 breast, 19.3%; in the assay on HCT-116 colon, 55.1%. Besides, the growth with HCC-2998 colon was 87.2%; in the assay on KM12 colon it was 83.3%.
`O=c1c2ccccc2cc2n1CCN=C2c1ccccc1`: the growth is 91.7% with T-47D breast; 116% in the assay with BT-549 breast; 104% in the assay on MDA-MB-435 melanoma; 96% in the assay with SW-620 colon; 94.7% in the assay on MCF7 breast; 106% in the assay with HCT-116 colon. In addition, the growth in the assay with HCC-2998 colon was 109%; with KM12 colon, 104%.
In the case of `CN1CCN(c2ccc(Nc3nc(NCCNS(=O)(=O)c4ccc(Cl)cc4)c4sccc4n3)cc2)CC1`, the growth with T-47D breast was 84.3%; with BT-549 breast, 111%; in the assay on MDA-MB-435 melanoma it was 95.4%; in the assay with SW-620 colon it was 94.7%; in the assay on MCF7 breast, 83.2%; in the assay with HCT-116 colon, 58.5%. Moreover, the growth with HCC-2998 colon is 108%; in the assay with KM12 colon, 93.7%.
On to `CC(=O)N(O)CCCCCNC(=O)CCC(=O)N(O)CCCCCNC(=O)CCC(=O)N(O)CCCCCN(CCCCCCCCCC[P+](c1ccccc1)(c1ccccc1)c1ccccc1)CCCCCCCCCC[P+](c1ccccc1)(c1ccccc1)c1ccccc1`, for which the growth in the assay with T-47D breast is -4.99% (active); with BT-549 breast, -30.7% (active); in the assay on MDA-MB-435 melanoma, 4.44% (active); in the assay with SW-620 colon it was 12.2%; in the assay with MCF7 breast, 5.05% (active); in the assay on HCT-116 colon, 3.76% (active). Moreover, the growth is 4.2% (active) with HCC-2998 colon and 4.3% (active) in the assay with KM12 colon.
`CCCNNC(=O)c1ccc(-c2ccc(NC(=O)CCCCCCC(=O)N[C@H](C(=O)N3C[C@H](O)C[C@H]3C(=O)N[C@@H](C)c3ccc(-c4scnc4C)cc3)C(C)(C)C)cc2)cc1`: the growth is 9.23% (active) in the assay with T-47D breast; 50.5% with BT-549 breast; 8.72% (active) in the assay with MDA-MB-435 melanoma; 12.1% with SW-620 colon; 12% in the assay with MCF7 breast; 7.95% (active) in the assay on HCT-116 colon. In addition, the growth is 19.4% in the assay on HCC-2998 colon and 26.7% in the assay with KM12 colon.
As for `O=C(/C=C/c1ccccc1Cl)Nc1ncc(Cc2cc(Cl)ccc2Cl)s1`, the growth in the assay on T-47D breast was 29.9%; with BT-549 breast it was 32.5%; in the assay with MDA-MB-435 melanoma, -26.6% (active); with SW-620 colon it was 14.3%; with MCF7 breast, 16.6%; with HCT-116 colon, 17.3%. Also, the results for the growth in the assay on HCC-2998 colon and in the assay with KM12 colon were 57.8% and 22.1%, respectively.
In the case of `O=C(CCCCCCNC(=O)C(O)(O)C(F)(F)F)Nc1ncc(-c2ccccc2)s1`, the growth with T-47D breast was 8.47% (active); in the assay on BT-549 breast it was -9.98% (active); with MDA-MB-435 melanoma, 0.873% (active); in the assay with SW-620 colon, 0.575% (active); with MCF7 breast, 11.7%; with HCT-116 colon, 2.27% (active). For the same compound, the growth in the assay with HCC-2998 colon is -46.1% (active); with KM12 colon, -28.7% (active).
On to `O=C(CSc1nc2ccccc2c(=O)n1CCc1ccccc1)Nc1ccc(S(=O)(=O)Nc2ccc(Cl)nn2)cc1`, for which the growth with T-47D breast is 88.6%; in the assay with BT-549 breast, 98.9%; in the assay on MDA-MB-435 melanoma, 99.8%; in the assay on SW-620 colon, 91.3%; in the assay on MCF7 breast, 79.7%; in the assay on HCT-116 colon it was 93.4%. For the same compound, the growth in the assay with HCC-2998 colon is 102%; with KM12 colon, 98.8%.
As to `C/C(CC1(O)C(=O)Nc2ccccc21)=N\O` (stereo not given), the growth in the assay with T-47D breast was 83.7%; with BT-549 breast, 101%; in the assay with MDA-MB-435 melanoma it was 104%; in the assay with SW-620 colon, 94.5%; in the assay on MCF7 breast it was 95.2%; with HCT-116 colon, 98.1%. Besides, the figures for the growth in the assay on HCC-2998 colon and in the assay with KM12 colon were 111% and 101%, respectively.
In the case of `O=C1[C@@H]2Cc3c([nH]c4ccccc34)[C@@H](c3ccc(Cl)cc3)N2C(=O)CN1C1CCN(Cc2ccccc2)CC1`, the growth was 81.7% in the assay with T-47D breast; 77.6% in the assay with BT-549 breast; 64.2% in the assay with MDA-MB-435 melanoma; 65.9% in the assay with SW-620 colon; 19% in the assay with MCF7 breast; 9.43% (active) in the assay on HCT-116 colon. Also, the growth is 43.9% in the assay on HCC-2998 colon and 50.4% in the assay with KM12 colon.
